Experiment [1] addresses Cellular tumor antigen p53 (Homo sapiens) (UniProt P04637). Description: Primary qHTS for small molecule compounds that upregulate eGFP-tagged delta133p53alpha (in N-terminal) cells. (AID 2060322).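 Also: cells pre-induced with doxycycline then dosed without doxycycline; series mostly up to about 56 µM; 0% = DMSO vehicle and 100% = reference activator; nearly all actives have a fitted effect of over 75% in size.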 The conditions noted are these: NCI-H358 eGFP-delta133p53alpha fluorescence, 24 h; activation: stronger effect = higher value. In a few lines:
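NCI-H358 cells pre-induced 24 h with 10 ng/ml doxycycline for eGFP-delta133p53alpha, plated dox-free and exposed 24 h at 37C to titrated compounds. Fixed, Hoechst-stained; gated GFP peak intensity by laser scanning cytometry, normalized to DMSO (0%) and 57.5 uM 5-azacytidine (100%).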
A general note: Quantitative high-throughput screening tests each substance at several concentrations.

For experiment [2] the target is unchanged. Description: Primary qHTS for small molecule compounds that upregulate eGFP-tagged delta133p53alpha (in C-terminal) cells. (AID 2060324). Also: potency is read from the fitted curve at half-maximal effect. In a few lines: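 Read-out: gated-cell GFP peak intensity (laser scanning cytometer), plate-normalized with DMSO as 0% activity, after 24 h compound exposure at 37C. Cells were C-terminal eGFP-tagged delta133p53alpha NCI-H358, doxycycline-induced (100 ng/ml, 24 h) before plating.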

In experiment [3] the target is Aldehyde dehydrogenase, mitochondrial (Homo sapiens) (UniProt P05091). Description: qHTS for Inhibitors of the Aldehyde Dehydrogenase Family (ALDH2) Validation screens (AID 2061302; active = well fitted inhibition curve with a large enough effect; title and protocol of this record describe different tests;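 also: plate controls were DMSO vehicle for no effect and maximal DPI positive control response for full effect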).
In experiment [4] the target is Retinaldehyde dehydrogenase 3 (Homo sapiens) (UniProt P47895). Put plainly: qHTS for Inhibitors of the Aldehyde Dehydrogenase Family (ALDH1A3) Validation screen (AID 2061312). Also: % is scaled to controls: 0 for no effect and ±100 for the full control effect; nearly all actives have a fitted effect of over 45% in size.

SMILES strings stand for the structures. Several values for one entry are separate records, joined by “and”; a condition that tells them apart may be missing. Equal entries are not always repeated. Records with an inconclusive call do not appear. Values without a mark were called inactive. Activity calls are given as the source filed them. Unless noted, calls follow the shape of the dose curve; as a rule, active = well fitted curve in the direction sought with a large enough effect; inconclusive = small, poorly fitted or top-dose-only effect, or another doubt; inactive = no such curve, though single readings can be large; an effect the other way counts as inactive or inconclusive.

Cellular tumor antigen p53 (Homo sapiens), sequence (P04637 whole entry, looked up): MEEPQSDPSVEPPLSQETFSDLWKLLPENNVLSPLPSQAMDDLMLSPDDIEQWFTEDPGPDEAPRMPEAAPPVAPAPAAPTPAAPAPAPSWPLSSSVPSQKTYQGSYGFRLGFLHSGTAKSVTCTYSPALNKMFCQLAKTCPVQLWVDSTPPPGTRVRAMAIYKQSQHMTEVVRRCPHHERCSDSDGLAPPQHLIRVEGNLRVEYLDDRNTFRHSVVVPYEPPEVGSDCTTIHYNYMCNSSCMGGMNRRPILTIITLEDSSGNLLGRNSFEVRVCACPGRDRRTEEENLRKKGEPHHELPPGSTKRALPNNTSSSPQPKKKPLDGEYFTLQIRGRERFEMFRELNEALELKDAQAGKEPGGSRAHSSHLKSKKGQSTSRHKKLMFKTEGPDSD

`COc1ccc(/C=C2\COc3ccc(C)cc3C2=O)cc1O`: in experiment [1], the activation is -71.5%. Besides, the Potency in experiment [2] was 13.5 µM (active). For the same compound, the Potency result in experiment [3] and in experiment [4] was “inactive” throughout.
For the compound `O=C(O)C1=CCNCC1`, in experiment [1], the activation was -0.576%. For the same compound, the Potency result in experiment [2], in experiment [3] and in experiment [4] was “inactive” in each case.
For the compound `NCCCCN=C(N)N`, the activation in experiment [1] was -3.8%. Moreover, the Potency result in experiment [2], in experiment [3] and in experiment [4] was “inactive” throughout.
As to `Cc1ccc(=O)n(-c2ccccc2)c1`, the activation in experiment [1] is 1.01%. Also, the Potency result in experiment [2], in experiment [3] and in experiment [4] was “inactive” throughout.
As to `CC(=O)c1ccc(S(=O)(=O)NC(=O)NC2CCCCC2)cc1`, in experiment [1], the activation is 3.35% and -2.1%. Besides, the Potency result in experiment [2], in experiment [3] and in experiment [4] was “inactive” throughout.
Turning to `CC[C@H](NC(=O)c1c(C)c(-c2ccccc2)nc2ccccc12)c1ccccc1`, in experiment [1], the activation is -16.3%. For the same compound, the Potency entry in experiment [2], in experiment [3] and in experiment [4] was “inactive” each time.
For `O=C(c1ccc2c(c1)OCCO2)N1CCCCC1`, the activation in experiment [1] is 8.27%. In addition, the Potency result in experiment [2], in experiment [3] and in experiment [4] was “inactive” throughout.
On to `Clc1nccc2c1ccc1ccccc12`, for which the activation in experiment [1] was -42.2%. The Potency result in experiment [2], in experiment [3] and in experiment [4] was “inactive” in each case.
On to `NC1C=CC=C(C(=O)O)C1` (configuration not stated), for which, in experiment [1], the activation is -22%. The Potency result in experiment [2], in experiment [3] and in experiment [4] was “inactive” in each case.
On to `C[C@H](CS)C(=O)N1CCC[C@H]1C(=O)O`, for which the activation in experiment [1] is 1.67% and -24.1%. The Potency entry in experiment [2], in experiment [3] and in experiment [4] was “inactive” each time.
As for `O=C(O)C1CCNCC1`, in experiment [1], the activation is -2.71%. In addition, the Potency entry in experiment [2], in experiment [3] and in experiment [4] was “inactive” each time.
Take `N[C@H](C(=O)O)[C@H](Cc1ccccc1)C(=O)O`: in experiment [1], the activation was 1.24%. Moreover, the Potency entry in experiment [2], in experiment [3] and in experiment [4] was “inactive” in each case.
With `CCCCC[C@H](CC(=O)NO)C(=O)N[C@H](C(=O)N1CCC[C@H]1CO)C(C)C`, the activation in experiment [1] was -6.85%. Moreover, the Potency result in experiment [2], in experiment [3] and in experiment [4] was “inactive” throughout.
On to `O=C1NC(=O)c2c1c(-c1ccccc1)cc1[nH]c3ccc(O)cc3c21`, for which the activation in experiment [1] was -2.02%. Further, in experiment [2], the Potency is 26.9 µM (active). The Potency result in experiment [3] and in experiment [4] was “inactive” in each case.
Turning to `COc1cccc(OC)c1OCCNCC1CSc2ccccc2O1` (configuration not stated), the activation in experiment [1] is 20.5%. The Potency entry in experiment [2], in experiment [3] and in experiment [4] was “inactive” each time.
As to `CC(CN(C)C)CN1c2ccccc2CCc2ccccc21` (configuration not stated), in experiment [1], the activation is -10% and -21.6%. In addition, the Potency result in experiment [2], in experiment [3] and in experiment [4] was “inactive” in each case.
For `N[C@H](CCCP(=O)(O)O)C(=O)O`, the activation in experiment [1] is -16.6%. Further, the Potency entry in experiment [2], in experiment [3] and in experiment [4] was “inactive” in each case.
For `O[Si](CCCN1CCCCC1)(c1ccc(F)cc1)C1CCCCC1` (configuration not stated), the activation in experiment [1] was -77.2%. Further, the Potency entry in experiment [2], in experiment [3] and in experiment [4] was “inactive” in each case.
Regarding `COC(=O)C1=C(C)NC(C)=C([N+](=O)[O-])C1c1ccccc1C(F)(F)F` (configuration not stated), in experiment [1], the activation was -39.9%. Also, the Potency result in experiment [2], in experiment [3] and in experiment [4] was “inactive” in each case.
In the case of `Cc1ccc([N+](=O)[O-])cc1S(=O)(=O)N(C)C`, the activation in experiment [1] is -2.98%. The Potency result in experiment [2], in experiment [3] and in experiment [4] was “inactive” throughout.
For the compound `Nc1nc2c(ncn2[C@@H]2O[C@H](CO)[C@@H](O)[C@@H]2O)c(=O)[nH]1`, the activation in experiment [1] is -6.66%. Also, the Potency entry in experiment [2], in experiment [3] and in experiment [4] was “inactive” throughout.
In the case of `C[C@@]1(C2CCCC2)Cc2cc(OCC(=O)O)c(Cl)c(Cl)c2C1=O`, the activation in experiment [1] is 4.66%. For the same compound, the Potency result in experiment [2], in experiment [3] and in experiment [4] was “inactive” each time.
For `NCCCC(=O)O`, the activation in experiment [1] is -3.84%. The Potency result in experiment [2], in experiment [3] and in experiment [4] was “inactive” throughout.
Consider `CC(C)NC[C@H](O)COc1ccc(CC(N)=O)cc1`, for which the activation in experiment [1] is -18.8%. The Potency result in experiment [2], in experiment [3] and in experiment [4] was “inactive” throughout.
As to `Nc1nc(Cl)nc2c1ncn2[C@@H]1O[C@H](COP(=O)(O)OP(=O)(O)OP(=O)(O)O)[C@@H](O)[C@H]1O`, the activation in experiment [1] was -39.8%. The Potency entry in experiment [2], in experiment [3] and in experiment [4] was “inactive” throughout.
With `O=c1ccn([C@@H]2O[C@H](COP(=O)(O)OP(=O)(O)O)[C@@H](O)[C@H]2O)c(=O)[nH]1`, the activation in experiment [1] was -29.5%. Further, the Potency result in experiment [2], in experiment [3] and in experiment [4] was “inactive” throughout.
On to `CCO/C([O-])=N/c1c[n+](N2CCOCC2)no1`, for which the activation in experiment [1] was 9.21% and 19.2%. Moreover, the Potency result in experiment [2], in experiment [3] and in experiment [4] was “inactive” throughout.
On to `CC1=NS(=O)(=O)c2cc(Cl)ccc2N1`, for which the activation in experiment [1] is 19.8% and -34.3%. In addition, the Potency entry in experiment [2], in experiment [3] and in experiment [4] was “inactive” in each case.
`CC1CCN=C(N)S1` (configuration not stated): the activation in experiment [1] is -24.3%. The Potency result in experiment [2], in experiment [3] and in experiment [4] was “inactive” each time.
As for `Cn1cnc2c(NCc3ccccc3)nc(NCCO)nc21`, in experiment [1], the activation is -37%. The Potency result in experiment [2], in experiment [3] and in experiment [4] was “inactive” throughout.
With `C[C@H](Cc1ccccc1)Nc1ncnc2c1ncn2[C@@H]1O[C@H](CO)[C@@H](O)[C@H]1O`, in experiment [1], the activation is -29.5%. Also, the Potency result in experiment [2], in experiment [3] and in experiment [4] was “inactive” in each case.
In the case of `NC[C@H]1O[C@@H](n2cnc3c(N)ncnc32)[C@H](O)[C@@H]1O`, the activation in experiment [1] is 4.39%. Besides, the Potency entry in experiment [2], in experiment [3] and in experiment [4] was “inactive” each time.
With `O=c1[nH]c2cc(Cl)ccc2c(O)c1-c1ccc(Oc2ccccc2)cc1`, the activation in experiment [1] is 23.6%. The Potency entry in experiment [2], in experiment [3] and in experiment [4] was “inactive” in each case.

The record behind these values is PubChem BioAssay (NCATS).
